Source: PubChem BioAssay (National Center for Advancing Translational Sciences (NCATS))
KB-V1 cytotox – kills drug-selected multidrug resistant KB-V1 cells | Potency, µM (titrated, usually from 46.1 µM), hits mostly cytotoxic | actives 3.4% (n = 400,000) | KB-V1 MDR cells viability, CellTiter-Glo, 72 h; further: on the % scale 0 is the no-effect control and ±100 the full control effect; nearly all actives have a fitted effect of over 60% in size
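Cells of the MDR subline KB-V1 are plated, dosed with compound at multiple concentrations, and incubated 72 h at 37 degrees C; CellTiter-Glo is then added and luminescence read after 10 min.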
MCF10A rereplic – DNA re-replication induction in MCF 10a cells. MCF 10A DNA re-replication, Hoechst nuclear intensity, 48 h. Potency, µM (series often up to 46.1 µM), for inactives: top-dose activity, positive = re-replication, actives largely listed as activators. actives 2.9% (n = 350,000); further: % of control where 0% means no effect; nearly all actives have a fitted effect of over 50% in size
HT1080 IDH1KD tx – kills HT-1080 cells with IDH1 knockdown | HT-1080 IDH1 knockdown viability, ATP luminescence, 48 h | Potency, µM (top dose mostly 46.1 µM), inactives show at the highest dose activity, negative = toxicity, hits mostly cytotoxic | actives 2% (n = 360,000);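 further: 0% = DMSO wells and -100% = cell-free medium wells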
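CellTiter-Glo luminescence after 48 h compound exposure at 37 degrees C of IDH1-knockdown HT-1080 cells in 5% FBS RPMI. %Activity scaled between DMSO wells and cell-free media wells, with curves fitted and assigned curve classes.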
SW480 rereplic – DNA re-replication induction in SW480 cells; SW480 DNA re-replication, Hoechst DNA content imaging, 48 h; Potency, µM (titrated, usually from 46.1 µM), inactives show top-dose re-replication activation, actives largely listed as activators; actives 1.8% (n = 340,000); AID 624297; further: % of control where 0% means no effect; nearly all actives have a fitted effect of over 55% in size
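Compounds, transferred as 23 nL by pin tool, were incubated with cells for 48 hr; DNA content per nucleus was then quantified by Hoechst staining and fluorescence plate imaging.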
HT1080NT lethal – kills 2HG-producing HT-1080-NT fibrosarcoma cells; HT-1080-NT fibrosarcoma viability, CellTiter-Glo ATP luminescence, 48 h; Potency, µM (titrated, usually from 46.1 µM), inactives show at the top dose activity, negative = less viability, usual class: cytotoxic; actives 1.6% (n = 360,000); AID 686970;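 further: NT is the 2HG producing partner of a matched IDH1 knockdown line; 0% = DMSO-treated cells and -100% = media-only wells without cells; nearly all actives have a fitted effect of over 55% in size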
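HT-1080-NT; 750 cells/well; 5% FBS RPMI; 48 h compound, 37 degrees C; CellTiter-Glo luminescence; curve fitting and curve-class assignment.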
KB-3-1 tox – KB-3-1 parental cell cytotoxicity; actives 1.4% (n = 400,000); Potency, µM (doses to about 46.1 µM), hits mostly cytotoxic; KB-3-1 viability, CellTiter-Glo ATP luminescence, 72 h; further: on the % scale 0 is the no-effect control and ±100 the full control effect; nearly all actives have a fitted effect of over 60% in size
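Multi-concentration cytotoxicity screen in KB-3-1 cells grown in DMEM lacking phenol red with 10% FBS. After 72 h at 37 °C with compound, ATP-dependent luminescence was recorded.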
Starred values were filed as active, the others as inactive; i = inactive; ? = inconclusive; · = not tested or not shown; [ ] = remark or other dose. An excerpt weighted towards active compounds, which were near 7.9% of everything screened. The call rests on the fitted dose curve; in most records, active means well fitted curve in the direction sought with a large enough effect; inconclusive means small, poorly fitted or top-dose-only effect, or another doubt; inactive means no such curve, though single readings can be large; an effect the other way counts as inactive or inconclusive. Potency means the concentration at half of the fitted maximal effect.

SMILES	KB-V1 cytotox	MCF10A rereplic	HT1080 IDH1KD tx	SW480 rereplic	HT1080NT lethal	KB-3-1 tox
CC(C)(C)/C(O)=C(/C#N)c1nc2ccccc2[nH]1	?	?	-18.3%	15.0%	-18.6%	i
CCOC(=O)c1[nH]c2ccccc2c1NC(=O)c1cc(OC)c(OC)c(OC)c1	i	-2.0%	-12.6%	-6.1%	5.2%	i
COc1ccc(C2C3=C(CCCC3=O)N(CC(=O)O)C3=C2C(=O)CCC3)cc1Cl	?	20.6µM*	-13.4%	?	5.4%	i
CN1CCN(C(=O)c2ccc(S(=O)(=O)N(C)c3ccccc3)cc2)CC1	i	·	11.3%	·	13.3%	i
Cc1c[n+]([O-])ccc1Oc1ccc([N+](=O)[O-])cc1	i	-3.3%	5.7%	-0.6%	11.0%	i
Cc1cccc(CNC(=O)c2sc(=O)n(Cc3c(C)cccc3C)c2C)c1	20.6µM*	·	?	·	-13.7%	?
COc1ccc(CCn2c(NN)nc3c2c(=O)[nH]c(=O)n3C)cc1	?	?	?	14.6µM*	8.2µM*	13µM*
Cc1ccc(NC(=O)CSc2nnnn2-c2ccc3c(c2)OCO3)cc1C	i	16.4µM*	-8.2%	?	-7.0%	i
CC(=O)c1cccc(N2C(=O)C3C4CCC(C4=C(C)C)C3C2=O)c1 (configuration not stated)	18.4µM*	-29.9%	-6.7%	-110.6%	-9.6%	i
COCCn1c(=N)c(S(=O)(=O)c2ccc(F)cc2)cc2c(=O)n3cccc(C)c3nc21	i	3.66µM*	7.6%	?	4.2%	i
CCc1cc2cc3c(cc2nc1SCC(=O)N1CCN(C(=O)c2ccco2)CC1)OCO3	?	6.2%	-14.3%	-0.5%	-7.3%	i
CC(=O)Oc1c(C)cc(Cl)cc1C(=O)Nc1ccc([N+](=O)[O-])cc1Cl	i	16.8%	1.16µM*	6.51µM*	?	7.31µM*
COc1ccc(-c2c(C(F)(F)F)oc3cc(OCC(=O)Nc4ccccc4C(F)(F)F)ccc3c2=O)cc1OC	?	8.2µM*	1.7%	2.8%	6.9%	i
O=C(NCc1ccccc1)c1ccc2c(c1)C(=O)N(CC1CCCO1)C2=O (configuration not stated)	i	368.0%[0.0737 µM]	-3.2%	?	-3.0%	i
CCSc1nnc(NC(=O)c2cccc3ccccc23)s1	i	-5.0%	-9.2%	-11.0%	-4.5%	i
COc1ccc(NC2CCCN(C(=O)c3oc(C)cc3C)C2)cc1OC (configuration not stated)	i	0.8%	-6.5%	1.4%	2.4%	i
Cc1ccc(S(=O)(=O)N(C)CCCC(=O)Nc2cccc3ccccc23)cc1	11.6µM*	?	-11.3%	?	?	i
CCc1nc2ccc(C(=O)NCCc3ccccc3OC)cc2nc1CC	i	5.2%	4.8%	3.5%	4.5%	i
COc1ccc(Cn2ccnc2SCC(=O)NC2CCCC2)cc1	i	10.0%	-7.7%	7.8%	-8.7%	i
CCOC(=O)N1CCN(C(=O)COc2ccc(S(=O)(=O)Nc3ccc(OCC)cc3)cc2)CC1	i	1.6%	?	5.1%	-5.4%	20.6µM*
COc1cccc(S(=O)(=O)NCc2ccc(C(=O)Nc3ccc(Cl)cc3)cc2)c1	?	0.0%	-23.1%	3.7%	-13.3%	i
CC(C)[C@H](NC(=O)c1ccc(C(C)(C)C)cc1)C(=O)N1CCN(Cc2ccc3c(c2)OCO3)CC1	?	18.4µM*	18.4µM*	?	?	?
Cc1cc(C)c(S(=O)(=O)Nc2cnc3ccccc3c2)c(C)c1	14.6µM*	12.6%	-11.8%	2.7%	-19.9%	i
O=C(Nc1ncnc2c1C(c1ccccc1)c1c(ccc3ccccc13)O2)c1ccccc1 (configuration not stated)	?	?	·	12.5%[9.22 µM]	·	13µM*
C/C(=N/NC(=O)c1sc(NS(=O)(=O)c2ccccc2)nc1C)c1ccc(F)cc1	i	?	-1.8%	6.4%	-0.8%	i
SMILES	KB-V1 cytotox	MCF10A rereplic	HT1080 IDH1KD tx	SW480 rereplic	HT1080NT lethal	KB-3-1 tox
COCCn1c(SCCCc2ccccc2)nc2c1c(=O)[nH]c(=O)n2C	i	2.8%	-3.4%	-5.1%	-1.8%	i
COc1ccccc1NC(=O)Cc1noc(CSc2nnc(C(F)(F)F)n2C)n1	i	-9.0%	0.0%	-58.5%	2.1%	i
O=C1C=C(Nc2cccc(Cl)c2)CC(c2ccco2)C1 (configuration not stated)	?	-2.7%	1.8%	6.5%	-4.7%	i
Cc1ccc(NC(=S)Nc2ccc(C(C)C)cc2)cc1S(=O)(=O)N1CCCCCC1	14.6µM*	?	20.6µM*	?	?	i
COc1ccccc1C(=O)Nc1ccc(N2CCN(C(C)=O)CC2)cc1	i	-28.5%	-1.2%	-15.8%	-0.5%	i
Cc1ccc(NC(=S)N(Cc2cccs2)Cc2cc3cc(C)ccc3[nH]c2=O)cc1	i	15.7%	-9.6%	-5.7%	0.2%	?
O=C(NC(=S)Nc1ccccc1Br)C1CCCCC1	16.4µM*	?	7.5%	0.3%	-0.3%	i
CN(C)S(=O)(=O)c1ccc(Cl)c(NC(=O)CN2CCN(Cc3ccc4c(c3)OCO4)CC2)c1	14.6µM*	?	-2.7%	3.5%	0.0%	?
COC(=O)[C@]12CCCCC=C1N(Cc1ccc3c(c1)OCO3)C(=O)[C@H](CC(=O)NCc1ccccc1)C2	?	·	-4.9%	·	0.2%	i
COc1ccc(NC(=O)CCc2ccccc2)cc1S(=O)(=O)N1CCCCC1	5.17µM*	5.3%	0.1%	-2.2%	-1.6%	?
O=C(COC(=O)c1c(Cl)cccc1Cl)NCC1CCCO1 (configuration not stated)	i	-0.3%	9.6%	0.4%	0.5%	i
CC(=O)Nc1ccc(S(=O)(=O)Nc2cccc(-c3nc4cc(C)ccc4o3)c2)cc1	?	?	15.3%	0.9%	-0.7%	18.4µM*
COC(=O)c1[nH]c2ccccc2c1NC(=O)C(C)N1CC(C)OC(C)C1 (configuration not stated)	i	-3.0%	14.0%	-5.5%	11.8%	i
C[C@H](CO)N1C[C@H](C)[C@@H](CN(C)C(=O)Nc2ccccc2)Oc2c(NS(=O)(=O)c3cccs3)cccc2C1=O	i	-12.9%	23.5%	-8.5%	-4.2%	i
CCCCn1c(SCC(=O)NCc2ccco2)nc2c(sc3ccccc32)c1=O	?	-0.8%	7.3%	-3.5%	?	i
